Bioassay records from PubChem.
MPTP inh – blocks calcium-induced mitochondrial swelling; actives 1.4% (n = 360,000); isolated mouse mitochondria, Ca2+ swelling absorbance, 30 min; inhibition, % at 10 µM;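 active = inhibition of 50% or more, scaled per plate between neutral and stimulator controls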;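 note: 0% = DMSO wells given calcium and 100% = 1 mM EGTA wells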
FAS TE block – blocks the thioesterase domain of human fatty acid synthase. P49327. recombinant FAS-TE, OMFH fluorogenic substrate, fluorescence endpoint. actives 0.67% (n = 360,000). inhibition, % at 15 µM;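 active = compounds whose normalised, plate-corrected inhibition of enzyme fluorescence in the single-dose primary screen is 50% or more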;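 note: 0% = DMSO with enzyme and 100% = substrate without enzyme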
H9c2 protect – myocardial damage modulation in H9c2 cells; actives 0.63% (n = 360,000); protection from H2O2 cell death, % at 20 µM; H9c2 cardiomyocytes, H2O2 injury protection, ATPLite, 2 h;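 active = compounds giving at least 50% protection of heart cells from peroxide-induced death in the single-dose screen, raw or plate-pattern-corrected value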;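 note: 0% = DMSO wells with peroxide and 100% = DMSO wells without peroxide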
Yeast superoxide – caloric restriction mimetics inhibiting age-related superoxide in yeast; superoxide response (% of plate mean), % at 10 µM; S. cerevisiae aged cells, superoxide DHE fluorescence; active compounds read low; actives 0.18% (n = 330,000); AID 2690;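 active = superoxide response under a set limit, about three screen SD below normal, cut at about 65% in these data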;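 note: yeast aged for seven days with compound at 30 °C before DHE staining; 100% = average MFI of all compound-treated wells on the plate with controls excluded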
aDG glyco up – increases alpha dystroglycan glycosylation; actives 0.22% (n = 360,000); AID 624168; activation, % at 10 µM; Pro5-aDG cells, alpha-DG glycosylation AlphaScreen (IIH6); 0% Pro5, 100% B10-LARGE cell signal;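 active = activation of at least 8% versus controls, or a plate z-score of at least 8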;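 note: Pro5 are CHO cells carrying HIG-tagged alpha-DG that lacks glycosylation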
Mot1-301 SUMO – SUMOylation pathway inhibition by Mot1-301 growth rescue; S. cerevisiae Mot1-301 growth rescue, ATP luminescence, 38.5C; percent above DMSO median, 100 means doubled; growth rescue, % at 18.8 µM; actives 1% (n = 320,000); AID 2716;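 active = every valid replicate shows activation above 250% relative to neutral control wells; inactive = the rest, any valid replicate at or below 250%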;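 note: OY570 slx delta 5 strain wells were the positive control but not used for scaling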
* = called active by the depositor; i = inactive; . = no result given; + = active, no number. A selection: hits, their analogues and other compounds. The true share with any hit is near 3.8%.

SMILES | MPTP inh | FAS TE block | H9c2 protect | Yeast superoxide | aDG glyco up | Mot1-301 SUMO
COc1ccc2[nH]c3c(NCc4ccco4)ncnc3c2c1 | . | . | . | 81 | . | -16
CCOc1ccc(-c2c(C(=O)N/N=C/c3c[nH]c4ccccc34)nnn2-c2nonc2N)cc1 | 1 | 13 | 54* | 107 | 0 | 32
COc1cccc(N2CCN(c3ncnc4c3[nH]c3ccccc34)CC2C)c1 (configuration not stated) | . | . | . | 88 | . | 523*
O=S(=O)(c1ccc(NC(=S)N/N=C/c2ccc(O)c(O)c2)cc1)N1CCOCC1 | 4 | -2 | 6 | 89 | 0 | -24
COCCCN(Cc1cccs1)S(=O)(=O)c1c[nH]c(C(=O)OC)c1 | -2 | -4 | -4 | 103 | 0 | 13
COc1ccc(-c2cc(=O)oc3c(O)c(O)ccc23)cc1 | 4 | 7 | 63* | 92 | 0 | 203
Cc1ccc(NC(=S)NNc2ccc([N+](=O)[O-])cc2S(=O)(=O)Nc2ccccc2C(=O)O)cc1C | 9 | 62* | 3 | 100 | 0 | 6
Nc1c(C(=O)NC2CCCC2)c2nc3ccccc3nc2n1/N=C/c1ccco1 | 3 | 4 | 50* | 95 | 0 | 200
CC(NC(=O)c1ccc(Cl)c(S(=O)(=O)N2CCCCCC2)c1)c1cccnc1 (configuration not stated) | 0 | 1 | 2 | 102 | 0 | 36
COc1ccc(CCNC(=O)c2c(O)c3ccccc3[nH]c2=O)cc1OC | 0 | 0 | 5 | 92 | 0 | -13
Cc1cc(NC(=O)c2sccc2C)n(-c2nc3ccccc3[nH]2)n1 | 2 | 38 | 24 | 121 | -1 | 15
Cc1cc(N2O[C@]34C=C[C@]25C[C@@H](O)CC[C@]5(C)C3CC[C@]2(C)[C@@H]([C@H](C)/C=C/[C@H](C)C(C)C)CC[C@H]24)no1 (some centres not stated) | 0 | 9 | -3 | 57* | 0 | .
COc1ccccc1CNS(=O)(=O)c1c(C)nc2sccn2c1=O | 0 | -5 | 7 | 97 | 0 | -21
N#Cc1ccccc1OCC(=O)Nc1nc(-c2ccccn2)cs1 | 0 | -6 | 63* | . | 2 | .
Cc1cc(=O)oc2cc(OCC(=O)N3CCN(C(=O)C4COc5ccccc5O4)CC3)ccc12 (configuration not stated) | 0 | 0 | 20 | 101 | 0 | 8
CCN(CC(=O)Nc1cc(Cl)ccc1C)C(=O)CCS(=O)(=O)c1ccc(C)cc1 | 0 | 1 | -5 | 104 | 0 | 4
COc1cc(C(=O)Nc2cc3c(cc2N2CCCCC2)n(C)c(=O)n3C)cc(OC)c1OC | -2 | 4 | 53* | 126 | 0 | 16
COc1cc(-c2cc3nc(NCCc4ccc(S(N)(=O)=O)cc4)ccn3n2)cc(OC)c1OC | 1 | -6 | 86* | . | 0 | .
CCn1cc(C(=O)O)c(=O)c2cc(F)c(N/N=C/c3ccccc3[N+](=O)[O-])cc21 | 13 | -2 | 2 | 96 | 0 | 669*
N#Cc1c(-c2ccco2)cc(C2CC2)nc1N | -1 | 0 | 24 | 90 | 0 | -12
O=C(CSc1nc2ccccc2c(=O)[nH]1)N1CCN(S(=O)(=O)c2ccccc2)CC1 | -2 | -2 | 56* | 96 | 0 | 11
Cc1ccc(NS(=O)(=O)c2ccc(NC(=O)c3cccc(NC(=O)C(C)C)c3)cc2)cc1 | 2 | 29 | -23 | 89 | 0 | 243
CCOc1cc(NC(=O)C2CC2)c(OCC)cc1NC(=O)c1ccccn1 | 1 | 9 | 53* | 102 | 0 | 0
CCOC(=O)c1ccc(NC(=O)C(=O)NCCc2ccc(OC)cc2)cc1 | -2 | -5 | 0 | 112 | 0 | -3
CC(=O)c1ccc(NC(=O)CSc2nnc(Cn3cnc4ccccc43)o2)cc1 | -3 | -1 | 2 | 83 | 0 | -24
COc1ccc(-n2c(SCC(=O)NCC3CCCO3)nc3c(c2=O)SCC3)cc1 (configuration not stated) | 1 | -7 | 0 | 101 | 0 | -15
N#Cc1c(-c2ccco2)cc(-c2ccccn2)nc1N | -1 | -4 | 88* | 106 | 0 | 1
CC1CCCC(C)N1C(=O)CSc1nc2ccccc2c(=O)[nH]1 (configuration not stated) | 0 | -3 | 70* | 91 | 0 | -18
